32 sequences from paper PMC12820563, “FoxP3 forms a head-to-head dimer in vivo and stabilizes its multimerization on adjacent microsatellites” can be followed below.

The full ranking holds about 16,000 sequences; the median of “rpm ratio (pull-down/input)” is about 0.5, and the highest 2% start at about 5.5. For the sample, the highest values were picked, then their nearest neighbours and some sequences at random.

The assay concerns the target T1, MBP-FoxP3dN (Mus musculus, UniProt Q99JB6 188-423).
T1 sequence: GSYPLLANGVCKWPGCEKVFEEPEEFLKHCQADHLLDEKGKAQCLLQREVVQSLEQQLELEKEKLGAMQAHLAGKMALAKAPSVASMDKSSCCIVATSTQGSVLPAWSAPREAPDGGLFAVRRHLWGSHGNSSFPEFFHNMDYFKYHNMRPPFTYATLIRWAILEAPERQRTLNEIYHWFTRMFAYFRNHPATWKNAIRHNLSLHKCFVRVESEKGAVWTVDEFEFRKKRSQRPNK
Nature of the assay: PD-seq (MBP pull-down with sequencing); 20 mM Tris-HCl pH 7.5, 100 mM NaCl, 1.5 mM MgCl2, 0.4 uM protein, 0.1 uM dsDNA library, 30 min, room temperature, amylose pull-down; high values mean tight binding. The note with it: protein: recombinant; tags: His6-MBP; chain copies: 2; dsDNA, one strand shown. In a few lines: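 A fragment of mouse FoxP3 or FoxP1 without its N-terminus, carrying a His6-MBP tag and produced in E. coli, was combined at 0.4 µM with a 0.1 µM degenerate double-stranded DNA library filled in with Klenow. The mixture sat for 30 min at room temperature in Tris pH 7.5 buffer containing NaCl and MgCl2. Protein–DNA complexes were captured on amylose resin, washed three times, and the DNA was freed with proteinase K, barcoded by PCR and sequenced on Illumina. Binding is expressed as reads-per-million enrichment of pull-down over input, with replicates pooled.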
In the case of “GATGATTGTTCTCCCAGCTGATGAATTTGATGAGTCGAGTAAACAAATTTTCCTAATCTTTCTGTTCAAGCGCCATCTAC”, the binding signal was 0.974 RPM ratio (pull-down/input). Regarding “GATGATTGTTCTCCCAGCTGATGAATTACGCCTGTCGAGTAAACAAATTTTCCTAATCTTTCTGTTCAAGCGCCATCTAC”, the binding signal was 5.4 RPM ratio (pull-down/input). With “GATGATTGTTCTCCCAGCTGATGAATTCCTATCGTCGAGTAAACAAATTTTCCTAATCTTTCTGTTCAAGCGCCATCTAC” the figure was 0.382 RPM ratio (pull-down/input); with “GATGATTGTTCTCCCAGCTGATGAATTGGGGCATTCGAGTAAACAAATTTTCCTAATCTTTCTGTTCAAGCGCCATCTAC”, 4.3 RPM ratio (pull-down/input); with “GATGATTGTTCTCCCAGCTGATGAATTCTGTTTTTCGAGTAAACAAATTTTCCTAATCTTTCTGTTCAAGCGCCATCTAC”, 5.51 RPM ratio (pull-down/input). Then “GATGATTGTTCTCCCAGCTGATGAATTGCTTTGGTCGAGTAAACAAATTTTCCTAATCTTTCTGTTCAAGCGCCATCTAC”, with 1.08 RPM ratio (pull-down/input).

On to “GATGATTGTTCTCCCAGCTGATGAATTGTATGTATCGAGTAAACAAATTTTCCTAATCTTTCTGTTCAAGCGCCATCTAC”, for which the binding signal was 4.55 RPM ratio (pull-down/input). Regarding “GATGATTGTTCTCCCAGCTGATGAATTGCAGCATTCGAGTAAACAAATTTTCCTAATCTTTCTGTTCAAGCGCCATCTAC”, the binding signal was 5.93 RPM ratio (pull-down/input). On to “GATGATTGTTCTCCCAGCTGATGAATTACCACGCTCGAGTAAACAAATTTTCCTAATCTTTCTGTTCAAGCGCCATCTAC”, for which the binding signal was 0.466 RPM ratio (pull-down/input). With “GATGATTGTTCTCCCAGCTGATGAATTTGGTGCTTCGAGTAAACAAATTTTCCTAATCTTTCTGTTCAAGCGCCATCTAC” the figure was 1.59 RPM ratio (pull-down/input).

On to “GATGATTGTTCTCCCAGCTGATGAATTTCGCCTCTCGAGTAAACAAATTTTCCTAATCTTTCTGTTCAAGCGCCATCTAC”, for which the binding signal is 6.04 RPM ratio (pull-down/input).

For “GATGATTGTTCTCCCAGCTGATGAATTTGTATGGTCGAGTAAACAAATTTTCCTAATCTTTCTGTTCAAGCGCCATCTAC”, the binding signal is 6.04 RPM ratio (pull-down/input).

“GATGATTGTTCTCCCAGCTGATGAATTTCTCGCATCGAGTAAACAAATTTTCCTAATCTTTCTGTTCAAGCGCCATCTAC”: the binding signal is 0.861 RPM ratio (pull-down/input). Then “GATGATTGTTCTCCCAGCTGATGAATTCGCATTCTCGAGTAAACAAATTTTCCTAATCTTTCTGTTCAAGCGCCATCTAC”, with 4.89 RPM ratio (pull-down/input); and “GATGATTGTTCTCCCAGCTGATGAATTTTTTGAATCGAGTAAACAAATTTTCCTAATCTTTCTGTTCAAGCGCCATCTAC”, with 0.229 RPM ratio (pull-down/input); and “GATGATTGTTCTCCCAGCTGATGAATTGTAAAGATCGAGTAAACAAATTTTCCTAATCTTTCTGTTCAAGCGCCATCTAC”, with 0.29 RPM ratio (pull-down/input). Take “GATGATTGTTCTCCCAGCTGATGAATTAAGTAATTCGAGTAAACAAATTTTCCTAATCTTTCTGTTCAAGCGCCATCTAC”: the binding signal is 1.05 RPM ratio (pull-down/input).

Consider “GATGATTGTTCTCCCAGCTGATGAATTTTGTACGTCGAGTAAACAAATTTTCCTAATCTTTCTGTTCAAGCGCCATCTAC”, for which the binding signal was 1.18 RPM ratio (pull-down/input). With “GATGATTGTTCTCCCAGCTGATGAATTTATATACTCGAGTAAACAAATTTTCCTAATCTTTCTGTTCAAGCGCCATCTAC” the figure was 3.39 RPM ratio (pull-down/input); with “GATGATTGTTCTCCCAGCTGATGAATTGCTTCCCTCGAGTAAACAAATTTTCCTAATCTTTCTGTTCAAGCGCCATCTAC”, 0.536 RPM ratio (pull-down/input). Then “GATGATTGTTCTCCCAGCTGATGAATTCGCGGCATCGAGTAAACAAATTTTCCTAATCTTTCTGTTCAAGCGCCATCTAC”, with 0.76 RPM ratio (pull-down/input); and “GATGATTGTTCTCCCAGCTGATGAATTCTTTGTCTCGAGTAAACAAATTTTCCTAATCTTTCTGTTCAAGCGCCATCTAC”, with 0.413 RPM ratio (pull-down/input); and “GATGATTGTTCTCCCAGCTGATGAATTATCAGAGTCGAGTAAACAAATTTTCCTAATCTTTCTGTTCAAGCGCCATCTAC”, with 0.249 RPM ratio (pull-down/input).

With “GATGATTGTTCTCCCAGCTGATGAATTTCAAGTTTCGAGTAAACAAATTTTCCTAATCTTTCTGTTCAAGCGCCATCTAC”, the binding signal is 0.283 RPM ratio (pull-down/input). Then “GATGATTGTTCTCCCAGCTGATGAATTGTGTAAATCGAGTAAACAAATTTTCCTAATCTTTCTGTTCAAGCGCCATCTAC”, with 0.96 RPM ratio (pull-down/input). With “GATGATTGTTCTCCCAGCTGATGAATTTGATTACTCGAGTAAACAAATTTTCCTAATCTTTCTGTTCAAGCGCCATCTAC” the figure was 6.08 RPM ratio (pull-down/input); with “GATGATTGTTCTCCCAGCTGATGAATTTCCTCCCTCGAGTAAACAAATTTTCCTAATCTTTCTGTTCAAGCGCCATCTAC”, 0.223 RPM ratio (pull-down/input); with “GATGATTGTTCTCCCAGCTGATGAATTTTGTGATTCGAGTAAACAAATTTTCCTAATCTTTCTGTTCAAGCGCCATCTAC”, 5.26 RPM ratio (pull-down/input). For the sequence “GATGATTGTTCTCCCAGCTGATGAATTATGTTCTTCGAGTAAACAAATTTTCCTAATCTTTCTGTTCAAGCGCCATCTAC”, the binding signal was 1.3 RPM ratio (pull-down/input). “GATGATTGTTCTCCCAGCTGATGAATTCAACAACTCGAGTAAACAAATTTTCCTAATCTTTCTGTTCAAGCGCCATCTAC”: the binding signal was 0.576 RPM ratio (pull-down/input). Then “GATGATTGTTCTCCCAGCTGATGAATTTTTTTTTTCGAGTAAACAAATTTTCCTAATCTTTCTGTTCAAGCGCCATCTAC”, with 0.217 RPM ratio (pull-down/input). Then “GATGATTGTTCTCCCAGCTGATGAATTGTGCATCTCGAGTAAACAAATTTTCCTAATCTTTCTGTTCAAGCGCCATCTAC”, with 8.03 RPM ratio (pull-down/input).
